Consider 64 compounds from PubChem BioAssay AID624101 (Broad Institute, 2012).

By inhibition is commonly meant the drop in the measured response relative to a control, in per cent.

SMILES strings stand for the structures. Screen size: about 70,000 compounds; about 120 (0.17%) were called active. The sample holds actives, similar compounds and a random draw of the others, so the mix is not that of the screen. No stated cut-off is given here; in the data, active means inhibition above about 34%; inconclusive means no clear call, values can overlap the other calls; inactive means below about 11%.

The target in this assay is Isocitrate dehydrogenase [NADP] cytoplasmic (Homo sapiens) (UniProt O75874). Kind of assay: PubChem AID 624101.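 Further: 0% = DMSO and 100% = no enzyme.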 The note with it: IDH1 R132H reductase, diaphorase/resazurin fluorescence, 60 min; at 10 µM; active compounds read high.
Sequence of Isocitrate dehydrogenase [NADP] cytoplasmic (Homo sapiens) (O75874 whole entry R132H): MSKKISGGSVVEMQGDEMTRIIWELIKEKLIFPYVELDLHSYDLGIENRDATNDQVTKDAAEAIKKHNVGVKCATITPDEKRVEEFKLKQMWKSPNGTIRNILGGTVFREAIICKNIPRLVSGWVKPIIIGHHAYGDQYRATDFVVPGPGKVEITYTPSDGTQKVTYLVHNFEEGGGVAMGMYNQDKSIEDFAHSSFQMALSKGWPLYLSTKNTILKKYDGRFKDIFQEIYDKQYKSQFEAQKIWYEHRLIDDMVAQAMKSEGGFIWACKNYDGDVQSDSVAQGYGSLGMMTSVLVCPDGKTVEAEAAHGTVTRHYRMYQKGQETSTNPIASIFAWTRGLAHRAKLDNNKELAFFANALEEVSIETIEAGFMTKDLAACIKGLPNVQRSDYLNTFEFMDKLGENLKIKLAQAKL
On to `CN1CCN(C(=O)C[C@@H]2C[C@H]3c4cc(NC(=O)NC5CCCC5)ccc4O[C@H]3[C@H](CO)O2)CC1`, for which the inhibition is -0.193% (inactive).

Consider `CN(C)CCCNC(=O)C[C@@H]1C=C[C@H](NC(=O)Cc2cccnc2)[C@H](CO)O1`, for which the inhibition is 0.394% (inactive).

With `COc1cccc(CNC(=O)c2cc3c(c(-c4cccc(-c5ccc(C#N)cc5)c4)n2)[C@@H](CCO)N([S@](=O)C(C)(C)C)C3)c1`, the inhibition was 0.432% (inactive).

On to `O=C(C[C@@H]1CC[C@H](NS(=O)(=O)c2cccc(F)c2)[C@H](CO)O1)N1CCCCC1`, for which the inhibition was 0.0905% (inactive).

For the compound `O=C(NCc1cccnc1)c1cnn2c(C(F)F)cc(-c3ccccc3)nc12`, the inhibition is -0.254% (inactive).

In the case of `O=C(Cc1ccncc1)NCC[C@H]1CC[C@H](NC(=O)C2CC2)[C@H](CO)O1`, the inhibition is 0.014% (inactive).

On to `C[C@@H]1CN([C@H](C)CO)C(=O)c2cc(-c3ccccc3)cnc2O[C@H]1CN(C)C(=O)Nc1ccccc1`, for which the inhibition was -0.031% (inactive).

For the compound `CO[C@H]1CN(C)C(=O)c2cc(NC(=O)c3ccccc3)ccc2OC[C@H](C)NC[C@H]1C`, the inhibition was 0.304% (inactive).

Turning to `CO[C@@H]1CN(C)C(=O)c2ccc(NC(=O)C3CCCCC3)cc2OC[C@@H](C)N(Cc2nccs2)C[C@@H]1C`, the inhibition was 0.03% (inactive).

`CO[C@H]1CN(C)C(=O)c2cc(NC(=O)C3CC3)ccc2OC[C@@H](C)NC[C@H]1C`: the inhibition was -0.162% (inactive).

As to `CCCNC(=O)C[C@H]1C[C@@H]2c3cc(NC(=O)C4CCOCC4)ccc3O[C@@H]2[C@H](CO)O1`, the inhibition was 0.074% (inactive).

For `C[C@@H]1CN([C@@H](C)CO)S(=O)(=O)c2ccc(C#CCC3CCCC3)cc2O[C@H]1CN(C)Cc1ccc(C(=O)O)cc1`, the inhibition was 0.74% (inactive).

As for `O=C(Nc1cccc(Cl)c1)N[C@H]1CC[C@H](CCNC(=O)C2CCOCC2)O[C@H]1CO`, the inhibition is 0.082% (inactive).

For `C[C@H](NC(=O)N(C)C[C@@H]1OCc2ccccc2-c2ccccc2C(=O)N([C@H](C)CO)C[C@@H]1C)c1ccccc1`, the inhibition was -1.38% (inactive).

On to `C[C@@H]1CN([C@@H](C)CO)C(=O)c2cc(-c3ccccc3F)cnc2O[C@H]1CN(C)C(=O)C1CC1`, for which the inhibition was 0.564% (inactive).

Consider `C[C@@H]1CN([C@H](C)CO)C(=O)c2cc(-c3ccc(C(=O)N(C)C)cc3)cnc2O[C@H]1CN(C)C(=O)C1CC1`, for which the inhibition was -0.906% (inactive).

As to `COc1cccc(-c2ccc3c(c2)O[C@H](CN(C)C(=O)C2CCOCC2)[C@H](C)CN([C@H](C)CO)S3(=O)=O)c1`, the inhibition was -1.58% (inactive).

As to `O=C(C[C@H]1C=C[C@@H](NC(=O)NC2CCCCC2)[C@@H](CO)O1)NCc1ccc(Cl)cc1`, the inhibition is 0.05% (inactive).

With `CCC(=O)N(C)C[C@@H]1Oc2ncc(-c3ccccc3OC)cc2C(=O)N([C@@H](C)CO)C[C@@H]1C`, the inhibition was -0.321% (inactive).

Consider `CO[C@H]1CN(C)C(=O)c2ccc(NC(=O)NC(C)C)cc2OC[C@H](C)N(Cc2cncnc2)C[C@@H]1C`, for which the inhibition is 0.214% (inactive).

For the compound `CO[C@@H]1CN(C)C(=O)c2cc(NS(C)(=O)=O)ccc2OC[C@@H](C)N(C(=O)C2CCC2)C[C@@H]1C`, the inhibition was -0.303% (inactive).

Consider `O=C(N[C@H]1CC[C@H](CCn2cc(C3(O)CCCC3)nn2)O[C@H]1CO)C1CC1`, for which the inhibition was -0.0085% (inactive).

Consider `COCC(=O)Nc1ccc2c(c1)OC[C@H](C)N(C(=O)c1cnccn1)C[C@@H](C)[C@H](OC)CN(C)C2=O`, for which the inhibition was 0.439% (inactive).

As for `Cc1ccc(S(=O)(=O)NCC[C@@H]2CC[C@H](NC(=O)c3ccccn3)[C@H](CO)O2)cc1`, the inhibition is -0.387% (inactive).

In the case of `CCCNC(=O)N1C[C@H](C)[C@H](OC)CN(C)C(=O)c2cc(NC(=O)CC)ccc2OC[C@H]1C`, the inhibition was -0.059% (inactive).

With `O=C(Nc1ccccc1F)N[C@@H]1CC[C@H](CC(=O)N2CCCCC2)O[C@H]1CO`, the inhibition is 0.211% (inactive).

In the case of `O=C(C[C@H]1C=C[C@H](NC(=O)CC2CC2)[C@H](CO)O1)NCc1ccc(Cl)cc1`, the inhibition is -0.172% (inactive).

For `Cc1ccc(S(=O)(=O)N[C@H]2C=C[C@@H](CC(=O)NCCc3ccncc3)O[C@@H]2CO)cc1`, the inhibition is -0.308% (inactive).

Regarding `Cc1ccc(S(=O)(=O)NCC[C@H]2CC[C@H](NC(=O)c3ccccn3)[C@@H](CO)O2)cc1`, the inhibition is -0.44% (inactive).

On to `CC(=O)N[C@H]1CC[C@H](CCNC(=O)C2CC2)O[C@H]1CO`, for which the inhibition was 0.591% (inactive).

As for `CC(C)CC#Cc1ccc2c(c1)O[C@@H](CN(C)C(=O)c1ccccn1)[C@@H](C)CN([C@H](C)CO)S2(=O)=O`, the inhibition was -2.87% (inactive).

As to `CO[C@@H]1CN(C)C(=O)c2cc(NC(=O)C3CC3)ccc2OC[C@@H](C)N(Cc2ccc(F)cc2)C[C@@H]1C`, the inhibition was -0.084% (inactive).

As to `CO[C@@H]1CN(C)C(=O)c2cc(NC(C)=O)ccc2OC[C@H](C)N(Cc2ccccn2)C[C@H]1C`, the inhibition was 0.0735% (inactive).

With `C[C@@H]1CN([C@H](C)CO)C(=O)c2cc(C#CC3CC3)cnc2O[C@@H]1CN(C)Cc1cccc(C(=O)O)c1`, the inhibition is -0.167% (inactive).

Take `CO[C@@H](CN(C)S(=O)(=O)c1ccccc1)[C@@H](C)CN(Cc1ccccc1Cl)[C@H](C)CO`: the inhibition is -0.567% (inactive).

For the compound `COCC(=O)Nc1ccc2c(c1)OC[C@@H](C)N(C(=O)c1cnccn1)C[C@H](C)[C@@H](OC)CN(C)C2=O`, the inhibition was 0.0305% (inactive).

As to `COc1ccccc1CNC(=O)C[C@H]1C[C@@H]2c3cc(NC(=O)c4ccc5c(c4)OCO5)ccc3O[C@@H]2[C@H](CO)O1`, the inhibition is -0.69% (inactive).

For the compound `CO[C@H]1CN(C)C(=O)c2cc(NS(=O)(=O)CC(F)(F)F)ccc2OC[C@@H](C)N(Cc2nccs2)C[C@@H]1C`, the inhibition was 0.457% (inactive).

Take `Cc1ccc(S(=O)(=O)N[C@H]2CC[C@H](CC(=O)O)O[C@H]2CO)cc1`: the inhibition was -0.244% (inactive).

Regarding `COc1ccccc1-c1cn(CC[C@H]2CC[C@@H](NC(=O)CCN3CCCCC3)[C@@H](CO)O2)nn1`, the inhibition is -0.639% (inactive).

Consider `O=C(C[C@H]1CC[C@@H](NC(=O)Nc2ccc(C(F)(F)F)cc2)[C@H](CO)O1)NCc1cc(F)cc(F)c1`, for which the inhibition was 0.19% (inactive).

Regarding `CO[C@@H](CN(C)C(=O)c1cnccn1)[C@H](C)CN([C@H](C)CO)S(=O)(=O)c1ccc(C)cc1`, the inhibition was 0.027% (inactive).

With `O=C(N[C@H]1CC[C@@H](CCNS(=O)(=O)c2cccc(Cl)c2)O[C@@H]1CO)c1ccccc1`, the inhibition was -0.277% (inactive).

Take `C/C=C/c1cnc2c(c1)C(=O)N([C@@H](C)CO)C[C@@H](C)[C@@H](CN(C)C(=O)c1cnccn1)O2`: the inhibition is -1.79% (inactive).

For `O=C(C[C@@H]1C[C@@H]2c3cc(NS(=O)(=O)c4ccc(F)cc4)ccc3O[C@@H]2[C@H](CO)O1)N1CCCCC1`, the inhibition is 0.296% (inactive).

Turning to `CO[C@@H]1CN(C)C(=O)c2ccc(NC(C)=O)cc2OC[C@@H](C)N(Cc2ccc(-c3ccccn3)cc2)C[C@H]1C`, the inhibition is -0.357% (inactive).

Regarding `O=C(C[C@@H]1C[C@@H]2c3cc(NC(=O)Cc4ccncc4)ccc3O[C@@H]2[C@H](CO)O1)NCc1cccc(F)c1`, the inhibition is 0% (inactive).

Regarding `CCC(=O)Nc1ccc2c(c1)OC[C@@H](C)N(CC1CC1)C[C@H](C)[C@H](OC)CN(C)C2=O`, the inhibition was 0.102% (inactive).

`COc1ccccc1S(=O)(=O)N[C@@H]1C=C[C@H](CC(=O)N2CCN(C)CC2)O[C@@H]1CO`: the inhibition was 0.0315% (inactive).

As for `CO[C@H]1CN(C)C(=O)c2ccc(NC(=O)C3CCC3)cc2OC[C@@H](C)N(Cc2ccccn2)C[C@H]1C`, the inhibition is 0.331% (inactive).

On to `CO[C@H]1CN(C)C(=O)c2ccc(NS(=O)(=O)c3cn(C)cn3)cc2OC[C@H](C)N(C)C[C@H]1C`, for which the inhibition is -0.0025% (inactive).

With `Cc1noc(C)c1C(=O)N(C)C[C@H]1OCc2ccccc2-c2c(n(C)c3ccccc23)C(=O)N([C@@H](C)CO)C[C@H]1C`, the inhibition is -2% (inactive).

Take `CO[C@@H]1CN(C)C(=O)c2cc(NC(=O)C3CC3)ccc2OC[C@H](C)N(C(=O)CN2CCOCC2)C[C@@H]1C`: the inhibition was 0.377% (inactive).

Consider `COCC(=O)Nc1ccc2c(c1)C(=O)N(C)C[C@@H](OC)[C@@H](C)CN(C(=O)c1ccccc1)[C@@H](C)CO2`, for which the inhibition was 0.0325% (inactive).

As for `O=C(NCC[C@H]1CC[C@H](NC(=O)C2CC2)[C@@H](CO)O1)c1cc(Cl)cc(Cl)c1`, the inhibition was -0.0835% (inactive).

Regarding `CO[C@@H]1CN(C)C(=O)c2ccc(NC(=O)Nc3ccccc3)cc2OC[C@@H](C)N(C(=O)Nc2c(C)noc2C)C[C@@H]1C`, the inhibition was -0.183% (inactive).

Turning to `CCC(=O)N(C)C[C@H]1Oc2cc(C#CCC(C)C)ccc2S(=O)(=O)N([C@H](C)CO)C[C@H]1C`, the inhibition was -0.831% (inactive).

`O=C(C[C@@H]1C[C@@H]2c3cc(NC(=O)C4CCOCC4)ccc3O[C@@H]2[C@H](CO)O1)NCc1ccncc1`: the inhibition is -0.106% (inactive).

Regarding `O=C(NCC[C@@H]1CC[C@@H](NS(=O)(=O)c2cccc(F)c2)[C@H](CO)O1)C1CC1`, the inhibition was 0.164% (inactive).

For the compound `Cc1ccc(S(=O)(=O)NCC[C@H]2CC[C@@H](NC(=O)C3CCOCC3)[C@@H](CO)O2)cc1`, the inhibition was 0.168% (inactive).

On to `COCC(=O)Nc1ccc2c(c1)OC[C@H](C)N(C(=O)COC)C[C@@H](C)[C@H](OC)CN(C)C2=O`, for which the inhibition was -0.0515% (inactive).

Turning to `Cc1ccc(S(=O)(=O)NCC[C@H]2CC[C@@H](NS(=O)(=O)c3ccccc3Cl)[C@H](CO)O2)cc1`, the inhibition was 0.263% (inactive).

In the case of `CO[C@@H]1CN(C)C(=O)c2ccc(NC(=O)c3ccc(F)cc3)cc2OC[C@H](C)N(C)C[C@H]1C`, the inhibition was 0.002% (inactive).

On to `CCNC(=O)C[C@@H]1CC[C@H](NC(=O)NC2CCCCC2)[C@H](CO)O1`, for which the inhibition was 0.102% (inactive).
